Among all 2,400 compounds or so, about 950 (40%) were called active.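 How the source made its calls: active means thallium flux ratio, averaged over three wells, more than 5 SD below the buffer control mean; inactive means the rest.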 Only a sample is shown.

Among the data in PubChem BioAssay AID651747 (Johns Hopkins Ion Channel Center, 2012) are thallium flux ratio (lower = more inhibition) values, retold here.

A short description of this assay: nonspecific thallium influx blockers, KCNK3-free cells – cell-based, non-induced KCNK3 line, FluxOR thallium, triplicate, counter-screen for KCNK3 inhibitor project, primary screen (AID 651747).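 Further: host cells are CHO cells without KCNK3 induction.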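 On thallium flux ratio (lower = more inhibition): ratio is peak minus trough fluorescence over baseline then normalized to buffer controls.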 The note with it: non-induced KCNK3 parental cells, at 10 µM; outcome: FluxOR thallium flux; thallium flux ratio (lower = more inhibition): active compounds read low. (In general: The purpose of a counterscreen is to sort out artefacts and off-target activity.)
As to `O=C(Nc1ccccc1N1CCCC1)c1ccc2ccccc2c1`, the thallium flux ratio (lower = more inhibition) is 0.131 (active).
Next, `O=C(Nc1ccccc1)O/N=C1\CCCCC1c1ccc([N+](=O)[O-])cc1[N+](=O)[O-]` (stereo not drawn): “inactive”; `O=C(CC1NCCc2ccccc21)Nc1cccc(Cl)c1` (stereo not drawn): “inactive”; `COc1ccc(C(C)=O)cc1COc1ccc(Cl)c(C)c1`: 0.158 (active).
The result for `CCc1cc(C(c2ccccc2OC)N2CCOCC2)c(NC(=O)c2ccccc2)s1` (stereo not drawn) reads “inactive”; that for `CCCCCCCCCCOC(=O)Cn1c(COc2cccc(OC)c2)[n+](C)c2ccccc21`, “inactive”.
Next, `COc1ccc(CN(C)C(=O)c2cc(-c3ccc(C)cc3C)nc3ccccc23)c(OC)c1OC`: 0.111 (active).
As to `COc1ccccc1C(c1nnnn1C(C)(C)C)N1CCN(Cc2ccccc2)CC1` (stereo not drawn), the thallium flux ratio (lower = more inhibition) result is “inactive”.
The result for `Cc1cccc2cc(CN(Cc3nnnn3Cc3ccccc3)C3CCCC3)c(=O)[nH]c12` reads 0.139 (active); that for `CCCOc1ccc2c3c(c(=O)oc2c1OCCC)CCC3`, 0.158 (active).
As for `CSc1cccc(NC(=S)N(C(C)C)C(C)c2ccccn2)c1` (stereo not drawn), the thallium flux ratio (lower = more inhibition) entry is “inactive”.
Consider `CC(C(=O)NCC1CCCCC1)N(C)Cc1cccc(Cl)c1` (stereo not drawn), for which the thallium flux ratio (lower = more inhibition) result is “inactive”.
The result for `COc1ccc([N+](=O)[O-])cc1-c1nc2ccccc2nc1-c1ccccc1` reads 0.129 (active); that for `CCOc1ccccc1Oc1cn[nH]c1-c1ccc(OC)cc1O`, “inactive”.
In the case of `Cc1c(C(=O)N2CCCc3ccccc32)sc2nc(-c3ccccc3)cn12`, the thallium flux ratio (lower = more inhibition) result is “inactive”.
For the compound `CC(=O)N1CCCc2cc(S(=O)(=O)N3CCCC(C(=O)N4CCN(c5cccc(Cl)c5)CC4)C3)ccc21` (stereo not drawn), the thallium flux ratio (lower = more inhibition) entry was “inactive”.
With `CC(NCc1cccs1)C(=O)Nc1cc(Cl)cc(Cl)c1` (stereo not drawn), the thallium flux ratio (lower = more inhibition) entry is “inactive”.
As for `COc1cccc(NC(=S)N(CCc2c(C)[nH]c3ccccc23)Cc2ccco2)c1`, the thallium flux ratio (lower = more inhibition) is 0.153 (active).
The result for `COc1ccc(CC(=O)Nc2nc(-c3ccc(F)c(F)c3)cs2)cc1OC` reads 0.102 (active); that for `Cc1nonc1C1CCCN1C(=O)c1cc(COc2cccc(C(F)(F)F)c2)on1` (stereo not drawn), “inactive”; that for `Cc1cccc(C(=O)Nc2ccccc2N2CCN(c3ccc(F)cc3)CC2)c1`, 0.151 (active).
With `COc1ccc(Nc2ncnc3sc(-c4ccccc4)cc23)c(OC)c1`, the thallium flux ratio (lower = more inhibition) is 0.124 (active).
Next, `Cc1nc2ccccc2cc1OCc1ccc(F)cc1`: “inactive”; `Cc1cccc2c1-c1sc(C(=O)NCCCN3CCc4ccccc4C3)cc1CO2`: “inactive”.
Regarding `Cc1cccc(C)c1N1CCN(S(=O)(=O)N2CCCCC2)CC1`, the thallium flux ratio (lower = more inhibition) is 0.156 (active).
The result for `O=C(NCCc1ccccc1)c1ccc2c(c1)N(Cc1ccccc1)CCS2` reads 0.16 (active); that for `CC(C)c1cc(C(=O)N/N=C/c2ccoc2)c(O)c(C(C)C)c1`, 0.147 (active); that for `N/C(Cc1ccc([N+](=O)[O-])cc1)=N\OC(=O)COc1ccc2ccccc2c1`, “inactive”.
The result for `Cc1ccc(S(=O)(=O)NCc2cn3ccsc3n2)c(C)c1` reads “inactive”; that for `COc1ccccc1NC(=O)CSc1nc2sc(C)c(C)c2c(=O)n1Cc1ccco1`, “inactive”.
Next, `N#Cc1cccc(NC(=O)COC(=O)c2ccccc2C(=O)c2ccc(Cl)c([N+](=O)[O-])c2)c1`: 0.153 (active); `COC(=O)c1cc(NC2c3ccccc3C(=O)N2c2ccc(Cl)cn2)cc(C(=O)OC)c1` (stereo not drawn): “inactive”.
As for `CSCc1cc(N(C)C)nc(SCc2ccc(Cl)cc2Cl)n1`, the thallium flux ratio (lower = more inhibition) was 0.15 (active).
The result for `Cc1ccc(NC(=S)N2CCCC(c3ccccc3)=N2)cc1` reads “inactive”.
The result for `CC(C)CCNC(=O)C(C)N(C(=O)Cn1nnc(-c2ccc(F)cc2)n1)C1CCCC1` (stereo not drawn) reads “inactive”; that for `Clc1cccc(-c2nc(NCC3CCCO3)c3ccccc3n2)c1` (stereo not drawn), 0.129 (active).
Next, `Cc1ccc(NC(=O)c2cc([N+](=O)[O-])ccc2Cl)c(O)c1`: “inactive”; `CC(=O)N(C1=C(Cl)C(=O)c2ccccc2C1=O)c1ccc(C(=O)O)cc1`: 0.11 (active).
In the case of `CCOc1ccc(C2c3[nH]c4ccccc4c3CCN2Cc2cccn2-c2ncccn2)cc1` (stereo not drawn), the thallium flux ratio (lower = more inhibition) entry is “inactive”.
`O=C(c1cc(-c2ccc(O)cc2)on1)N1CCCc2ccccc21`: the thallium flux ratio (lower = more inhibition) entry was “inactive”.
Next, `Cc1cc(OCCCCOc2ccc(C#N)cc2)ccc1[N+](=O)[O-]`: “inactive”; `COC(=O)C1=C(C)N(C(C)c2ccccc2)C(=O)/C1=C\c1ccco1` (stereo not drawn): 0.158 (active); `O=C(Cn1cc(C(=O)c2cccs2)c2ccccc21)NCc1cccs1`: “inactive”.
As for `Cc1cccc(NC(=O)c2sc3nc4c(c(-c5ccco5)c3c2N)CCC4)c1`, the thallium flux ratio (lower = more inhibition) result was “inactive”.
Next, `O=C(Nc1cccc(S(=O)(=O)Nc2ccc(Cl)cc2)c1)c1ccc2c(c1)OCCO2`: 0.136 (active); `COc1ccccc1N1CCN(/N=C\C(Br)=C\c2ccccc2)CC1`: “inactive”; `COc1cccc(COc2ccc(N(C)S(=O)(=O)c3ccccc3)cc2)c1`: 0.109 (active).
In the case of `CCN(CC)CCN(C(=O)c1cc(Cl)sc1Cl)c1nc2cc3c(cc2s1)OCO3`, the thallium flux ratio (lower = more inhibition) was 0.143 (active).
Next, `O=C(Nc1cccc(Cl)c1)Nc1ccccc1NS(=O)(=O)c1cccs1`: 0.131 (active); `FC(F)(F)c1cccc(-c2cc3ccccc3nc2N2CCCC2)c1`: 0.127 (active).
Next, `CC(=O)c1ccccc1OCc1ccc(C(=O)c2ccccc2)cc1`: 0.103 (active); `COCCNc1cc(-c2ccccc2)nc2cc(-c3cccc(F)c3)nn12`: 0.13 (active); `O=C(N/N=C/c1cccc(OCc2ccccc2)c1)c1ccc(Br)o1`: “inactive”.
The result for `Cc1cccc(N(Cc2ccccc2)C(=O)c2ccccc2F)c1` reads “inactive”; that for `O=C(CNCCC1=CCCCC1)Nc1ccccc1N1CCCCCC1`, “inactive”; that for `CCc1ccc2nc3sc(C(=O)Nc4nnc(CC)s4)c(N)c3cc2c1`, 0.108 (active).
Regarding `COc1cc(/C=C(\C#N)c2nc3ccccc3[nH]2)ccc1O`, the thallium flux ratio (lower = more inhibition) is 0.0933 (active).
The result for `COc1cccc(/C=N/Nc2cc(C)nc(-c3ccccc3O)n2)c1O` reads 0.109 (active).
